PTAP TSG101 blk – qHTS Assay for Iinhibitors of HIV-1 Budding by Blocking the Interaction of PTAP/TSG101; 340,000 tested, under 10 active; Fluorescence polarization, FITC-PTAP peptide / Tsg101 binding; Potency, µM (doses to about 115 µM), for the others: at the highest dose activity change, negative = inhibition, actives largely listed as inhibitors; AID 493005, 2010; active = well fitted inhibition curve with a large enough effect in the main read-out, with a control signal flat, not every such curve was filed as active; inconclusive = small, poorly fitted or top-dose-only effect, or effect the other way, or a change in a side signal; inactive = no such curve, though single readings can be large or run the other way; also: potency is read from the fitted curve at half-maximal effect; % of control where 0% means no effect
Target sequence (Q99816 whole entry, looked up): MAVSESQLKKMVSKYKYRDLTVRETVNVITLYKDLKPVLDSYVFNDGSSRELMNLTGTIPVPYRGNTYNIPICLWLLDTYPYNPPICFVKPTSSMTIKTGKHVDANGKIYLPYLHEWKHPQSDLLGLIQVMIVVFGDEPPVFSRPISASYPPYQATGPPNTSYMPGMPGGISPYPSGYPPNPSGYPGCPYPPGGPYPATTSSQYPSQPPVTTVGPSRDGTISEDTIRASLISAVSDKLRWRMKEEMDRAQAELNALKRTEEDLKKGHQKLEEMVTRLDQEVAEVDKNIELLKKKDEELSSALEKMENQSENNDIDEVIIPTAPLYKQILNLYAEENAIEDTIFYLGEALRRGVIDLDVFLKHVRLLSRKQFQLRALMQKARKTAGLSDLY
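Compounds were pin-transferred onto Tsg101 binding domain (10 uM final) in HEPES pH 7.5 buffer, then FITC-PTAP peptide was added at 50 nM final. After 20 min at RT, polarization reported peptide displacement across a qHTS concentration series.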
TSHR antagonist – Antagonists of the Thyroid Stimulating Hormone Receptor: HTS campaign; Thyrotropin receptor (Homo sapiens), P16473; TSHR-expressing cells, TSH-stimulated cAMP HTRF, 2 h; hits give low values; hit rate 0.2% among 330,000; activity change, negative = inhibition, % at 11.5 µM; AID 504810, 2011;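 active = activity change below a set negative limit, meaning inhibition stronger than a set level, cut at about -70% in these data; inconclusive = activity change between two set negative limits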; also: % is scaled to controls: 0 for no effect and ±100 for the full control effect
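Antagonism was scored as loss of TSH-driven cAMP in TSHR cells, stimulated with 4nM TSH (EC80) for 2 hours at 37 deg C and detected by homogeneous HTRF competition immunoassay.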
S-ASM inh – Inhibitors of Secretory Acid Sphingomyelinase (S-ASM): qHTS | hit rate 0.006% among 340,000 | placental ASM, HMU-PC fluorogenic substrate, 60 min | Potency, µM (highest dose often 57.5 µM), for the others: top-dose activity change, negative = inhibition, actives largely listed as inhibitors | Sphingomyelin phosphodiesterase (Homo sapiens), P17405 | AID 504937, 2011; also: potency is read from the fitted curve at half-maximal effect
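Steps: dispense placental human ASM, pin compound, wait 10 min at room temperature, add HMU-PC0 substrate at 9 uM final, incubate 60 min at 37 °C, add stop solution raising pH to 10, read fluorescence.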
BRCA1 expr up – qHTS Assay to Identify Small Molecule Activators of BRCA1 Expression; Potency, µM (series often up to 46.1 µM), without a hit: at the top dose activation, actives largely listed as activators; MCF7-BRCA1-FFLuc reporter, luminescence, 48 h; response scale: scaled: vehicle 0%, 10 µM genistein 100%; AID 624202, 2012; hit rate 1.1% among 380,000; also: potency is read from the fitted curve at half-maximal effect; nearly all actives have a fitted effect of over 80% in size
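Cells: MCF7-BRCA1-FFLuc, 2000/well. Exposure: 48 h, 37 °C, 5% CO2. Read: luminescence, 15 min post-substrate. Controls: genistein 10 microM (maximal activation), DMSO (neutral).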
Apoferritin bind – qHTS Assay for Identification of Novel General Anesthetics; Potency, µM (highest dose often 77.5 µM), inactives show at the highest dose activity change, negative = displacement, most hits filed as inhibitors; hit rate 0.074% among 350,000; apoferritin/1-aminoanthracene competitive binding, fluorescence; Ferritin light chain (Equus caballus), P02791; also: potency is read from the fitted curve at half-maximal effect; % is scaled to controls: 0 for no effect and ±100 for the full control effect; nearly all actives have a fitted effect of over 20% in size
Target sequence (P02791 2-175 limits assumed): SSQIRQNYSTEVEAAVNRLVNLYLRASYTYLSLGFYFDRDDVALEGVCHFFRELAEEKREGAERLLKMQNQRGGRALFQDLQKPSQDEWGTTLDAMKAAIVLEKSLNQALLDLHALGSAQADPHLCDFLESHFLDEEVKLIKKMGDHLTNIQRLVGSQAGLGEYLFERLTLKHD
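Probe: 1-aminoanthracene (50% saturated, PBS). Protein: horse-spleen apoferritin, 10 uM. Incubation: 10 min, room temperature. Detection: 380 nm excitation, 535 nm emission. Analysis: normalized response, four-parameter Hill.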
Starred values were filed as active, the others as inactive; ? = inconclusive; · = no result given. Rows were chosen to be rich in hits. Some 1.2% of all compounds tested hit in one or more screens of this group. Unless noted, calls follow the shape of the dose curve; as a rule, active = well fitted curve in the direction sought with a large enough effect; inconclusive = small, poorly fitted or top-dose-only effect, or another doubt; inactive = no such curve, though single readings can be large; an effect the other way counts as inactive or inconclusive.

SMILES	PTAP TSG101 blk	TSHR antagonist	S-ASM inh	BRCA1 expr up	Apoferritin bind
O=C(Cc1ccc(OCc2ccccn2)cc1)NO	·	·	·	12%	·
C=CCn1c(SCC(=O)NCc2ccco2)nnc1-c1cccc(N(C)C)c1	·	·	·	4%	·
O=C(O)c1ccc(Nc2ccc([N+](=O)[O-])c3nonc23)cc1	0%	-3	-2%	0%	-14%
Cc1ccc(-c2noc(CN3CCOCC3)n2)cc1	-2%	1	-2%	?	-12%
CN(Cc1ccccc1)C(=O)COC(=O)c1c[nH]c2ccccc12	·	·	·	10µM*	·
Cn1c(SCc2ccccc2F)nc2cccnc21	-3%	-8	6%	6.3µM*	?
CCOC(=O)C1CCCN(C(=O)CSCc2ccccc2)C1 (stereo not given)	-7%	0	1%	17%	-12%
CN(C(=O)c1ccco1)c1nc(-c2ccc(Cl)cc2)cs1	-4%	-10	-1%	10µM*	-13%
N#Cc1cc([N+](=O)[O-])ccc1NC(=O)COC(=O)C12CC3CC(CC(C3)C1)C2	·	-12	·	·	35µM*
O=C(Nc1ccc2c(c1)OCO2)c1cccc(Cl)c1	-5%	-5	-3%	11µM*	-5%
O=C(NC1=NCCS1)c1cccc(OC(F)F)c1	-3%	8	0%	2.8µM*	-4%
CC(=O)N1N=C(c2ccc(C)cc2)CC1c1ccc2c(c1)OCO2 (stereo not given)	0%	-2	-3%	4.5µM*	-5%
CCOc1cccc(NC(=O)CSc2nc(C)c3c(c2C#N)CCCC3)c1	-2%	21	-1%	12%	-5%
Brc1ccc(-c2csc(N3CCOCC3)n2)cc1	-2%	-9	-10%	11µM*	?
Nc1nc(Cl)nc2c1ncn2[C@@H]1O[C@H](COP(=O)(O)OP(=O)(O)OP(=O)(O)O)[C@@H](O)[C@H]1O	·	-6	·	·	·
C1=Nc2ccccc2/C1=C/c1c[nH]c2ccccc12	·	·	·	-22%	·
CCOC(=O)CNC(=O)c1ccccc1	0%	-1	1%	4%	-13%
CCOC(=O)c1sc(NC(=O)CSc2n[nH]c(-c3ccncc3)n2)c(C#N)c1C	-8%	-75*	-6%	-14%	-10%
Brc1ccc(-c2nc(-c3ccccc3)no2)o1	-1%	-1	-11%	43%	1%
Cc1ccc(Cc2cn3cc(-c4ccc(F)cc4)nc3s2)cc1	·	·	·	2.2µM*	-15%
COc1cccc(NC(=O)c2cnc[nH]2)c1	-1%	-5	3%	67%	0%
CCc1ccc(OCCCCn2c(CCNC(=O)C3CCCCC3)nc3ccccc32)cc1	·	·	·	9%	·
CC(C)(C)c1ccc(C(=O)O/N=C(\N)c2ccccc2)cc1	-4%	2	-3%	-73%	0%
N#Cc1c(N2C(=O)Nc3ccccc3N2O)sc2c1CCCC2	-2%	-8	6%	11µM*	-10%
O=[N+]([O-])c1cccc(S(=O)(=O)N2CCN(c3nc(-c4cccs4)nc4ccccc34)CC2)c1	·	·	·	8%	·
SMILES	PTAP TSG101 blk	TSHR antagonist	S-ASM inh	BRCA1 expr up	Apoferritin bind
CSC(=S)N/N=C/c1ccc(N(C)C)cc1	1%	7	6%	0%	-5%
COc1cccc(OCc2cc(C(=O)NCc3ccccn3)no2)c1	-4%	-3	3%	13µM*	-24%
COc1cc(/C=C2\SC(=S)NC2=O)ccc1OS(=O)(=O)c1ccccc1	·	-74*	·	·	-18%
Cc1c(C(=O)N2CCCC2)oc2ccc(Br)cc12	-4%	-12	-3%	6.3µM*	-23%
NC(=O)C1CCN(c2nc(-c3ccc(C(F)(F)F)cc3)cs2)CC1	·	-21	·	·	·
COc1cc2c(NC3CCN(C(C)C)CC3)nc(N3CCCN(C)CC3)nc2cc1OCCCN1CCCC1	·	·	·	-61%	·
CCn1cnc2cc(NCc3ccc(Br)cc3)ccc21	-3%	-3	-1%	4.5µM*	-13%
COc1ccccc1NC(=O)c1ccc(COc2ccc(C)c(C)c2)o1	·	·	·	·	-11%
COc1cccc(Nc2nc3ccc(OC)cc3s2)c1	-5%	-13	-5%	4.5µM*	?
C[n+]1ccc(/C=C/c2ccc([N+](C)(C)C)cc2)c2ccccc21	·	·	·	-66%	·
CC(=O)c1cc(F)ccc1OCC(=O)Nc1ccc2c(c1)OCO2	0%	-2	-6%	1.3µM*	·
Cc1cnc2ccccc2c1/C=C/c1ccc(N)cc1	·	·	·	-43%	·
Cc1cc(C(=O)NCc2csc(-c3ccccc3)n2)no1	-2%	26	0%	10µM*	-18%
C/C(=N\Nc1nccnc1Cl)c1ccc(F)cc1	-2%	13	1%	8.9µM*	-5%
CC(=O)c1ccc(NS(=O)(=O)c2ccc(CC(C)C)cc2)cc1	-2%	-20	-13%	-42%	35µM*
CN(C)/C=N/c1c(C#N)cnn1-c1ccc(F)c(Cl)c1	·	·	·	·	-1%
O=C(Nc1ccc(Br)cc1)c1ccccc1Br	-5%	-1	-1%	1.1µM*	-14%
CC(=C/c1ccccc1)/C=C1/SC(N2CCOCC2)=NC1=O	-2%	-16	0%	11µM*	-21%
Cc1nc(N2CCN(S(=O)(=O)c3ccccc3C#N)CC2)c2c(-c3ccccc3)csc2n1	-4%	-79*	-1%	-58%	·
Cc1cccc(C2Nc3ccccc3C(=O)N2c2ccccc2)n1 (stereo not given)	0%	0	201%	-2%	82%
C[C@H](C(=O)O)c1ccc2cc(O)ccc2c1	·	·	·	·	2%
COc1ccc(C(=O)NCC2OCCc3ccccc32)c(O)c1 (stereo not given)	-6%	-9	3%	11µM*	1%
CC[C@H](C)[C@H](NC(=O)[C@H](CCC(=O)O)NC(=O)[C@H](CC(N)=O)NC(=O)[C@@H](N)[C@@H](C)O)C(=O)N[C@H](C(=O)N[C@@H](CCC(=O)O)C(=O)N[C@@H](CCC(=O)O)C(=O)N[C@@H](CCC(N)=O)C(=O)N[C@@H](Cc1ccc(O)cc1)C(=O)N[C@H](C(=O)N1CCC[C@H]1C(=O)N[C@@H](CCC(N)=O)C(=O)N[C@@H](CO)C(=O)N[C@@H](CC(C)C)C(=O)N[C@@H](C)C(=O)N[C@H](C(=O)N[C@@H](CC(C)C)C(=O)N[C@@H](CCC(=O)O)C(=O)N[C@@H](CO)C(=O)N[C@H](C(=O)N[C@@H](Cc1ccccc1)C(=O)N[C@@H](CCC(N)=O)C(=O)N[C@@H](CCC(=O)O)C(=O)N[C@@H](CC(C)C)C(=O)NCC(=O)N[C@@H](CCCCN)C(=O)N[C@@H](CC(C)C)C(=O)N[C@H](C(=O)NCC(=O)N1CCC[C@H]1C(=O)N[C@@H](CC(N)=O)C(=O)N[C@@H](CO)C(=O)N[C@@H](CCC(N)=O)C(=O)O)[C@@H](C)O)C(C)C)[C@@H](C)O)[C@@H](C)O)C(C)C	·	·	·	·	-4%
COc1ccc(OCc2cc(C(=O)N3CCOCC3)no2)c(Cl)c1	-4%	9	0%	?	-3%
COc1cc(OC)c(/C=C/c2cc3c4ccccc4ccc3[n+](C)c2)c(OC)c1	·	·	·	57%	·
Cc1ccnc(NCc2cc(C)ccc2O)c1	1%	-7	-1%	85%	-17%
C/C(N)=C(/C#N)C(=O)CSc1nnc(Nc2cccc(C)c2C)s1	-5%	-6	4%	11µM*	?
COCc1cn(-c2nc3ccccc3s2)nn1	·	·	·	11µM*	·
